Laboratory results as given in the supplement of paper PMC13380429.

System: Vero E6 infected with SARS-CoV-2
Assay: inhibition of SARS-CoV-2 cytopathic effect; higher = more antiviral protection, active = above 15
Conditions: 48 h

Measured: inhibition of SARS-CoV-2 cytopathic effect

Cc1ccc2nc(NCCN)c3ncc(C)n3c2c1
inactive: 1 nM -1.03% | 8.33 nM -0.71% | 100 nM -2.54% | 833.33 nM 0.69% | 10000 nM -11.4%

O=C(c1ccc(F)cc1)C1CCN(CCn2c(=S)[nH]c3ccccc3c2=O)CC1 [altanserin]
inactive: 1 nM -0.65% | 8.33 nM 0.82% | 100 nM 0.34% | 833.33 nM 2.37% | 10000 nM 1%

C[C@H](CCC(=O)O)[C@H]1CC[C@H]2[C@@H]3C(=O)C[C@@H]4CC(=O)CC[C@]4(C)[C@H]3CC(=O)[C@]12C [dehydrocholate-acid]
inactive: 1 nM -5.5% | 8.33 nM -4.18% | 100 nM -2.25% | 833.33 nM -2.84% | 10000 nM -7.01%

O=C1c2ccccc2C(Cc2ccncc2)(Cc2ccncc2)c2ccccc21
inactive: 1 nM 1.49% | 8.33 nM -1.95% | 100 nM -1.48% | 833.33 nM -2.88% | 10000 nM -3.65%

CC(C)(C)NC(=O)[C@@H]1C[C@@H]2CCCC[C@@H]2CN1C[C@@H](O)[C@H](Cc1ccccc1)NC(=O)[C@H](CC(N)=O)NC(=O)c1ccc2ccccc2n1 [saquinavir]
inactive: 1 nM -9.33% | 8.33 nM -7.46% | 100 nM -1.46% | 833.33 nM -6.25% | 10000 nM -22%

CNCC(O)c1ccc(O)c(O)c1 (racemic) [DL-Adrenaline]
inactive: 1 nM 1.39% | 8.33 nM -1.53% | 100 nM 1.56% | 833.33 nM -2.05% | 10000 nM -1.47%
